In PubChem BioAssay (NCATS):
Inconclusive results are not listed. Activity calls are given as the source filed them. Unless noted, calls come from the whole dose curve.

Key:
[1] = target: Peroxisome proliferator-activated receptor delta (Homo sapiens) (UniProt Q03181); assay: qHTS assay for small molecule agonists of peroxisome proliferator-activated receptor delta signaling (AID 588534);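 note: 0% = DMSO basal wells and 100% = positive control agonist at 10 µM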
Procedure, shortened: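 Cell-based beta-lactamase reporter assay run in agonist mode: cells seeded and incubated 5 hrs at 37 C, compounds added and incubated 18 hrs at 37 C. CCF4 dye fluorescence read after 2 hrs at RT; EC50 and efficacy from Hill fits.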

[2] = target: Peroxisome proliferator-activated receptor gamma (Homo sapiens) (UniProt P37231); assay: qHTS assay for small molecule agonists of peroxisome proliferator-activated receptor gamma signaling (AID 588536; active = well fitted curve in the direction sought with a large enough effect in the signal ratio, with a control signal flat, not every such curve was filed as active; the % refers to the signal ratio;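 note: 0% = DMSO basal wells and 100% = rosiglitazone at 2 µM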)
Procedure, shortened: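 Ratiometric blue/green fluorescence (405 nm excitation; 460 and 530 nm emission) from CCF4-loaded HEK293 reporter cells serves as signal. Exposure to test compounds lasts 16 h at 37 C in medium containing 1% charcoal/dextran-treated serum.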

[3] = target: Peroxisome proliferator-activated receptor gamma (Homo sapiens) (UniProt P37231); assay: qHTS assay for small molecule antagonists of peroxisome proliferator-activated receptor gamma signaling (AID 588537; active = well fitted inhibition curve with a large enough effect in the signal ratio, with a control signal flat, not every such curve was filed as active; the % refers to the signal ratio;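 note: reporter cells co-stimulated with 50 nM rosiglitazone agonist during compound treatment; % of control where 0% means no effect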)
Procedure, shortened: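 PPAR-gamma-UAS-bla HEK293 cells (3000/well, 1% charcoal/dextran-stripped FBS) were preincubated 6-6.5 h at 37 C, given titrated compounds, then stimulated with 50 nM rosiglitazone for 16 h. Beta-lactamase activity was read with CCF4 dye; IC50 came from Hill fits.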

[4] = target: Vitamin D3 receptor (Homo sapiens) (UniProt P11473); assay: qHTS assay for small molecule antagonists of vitamin D receptor signaling (AID 588541);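 note: receptor activated by calcitriol during compound treatment; series mostly up to about 77 µM; % is set by controls: 0 for no effect and ±100 for the full control effect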
Procedure, shortened: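 VDR-UAS-bla HEK293T cells (2000/well, 2% charcoal-stripped FBS) were treated with titrated compounds plus 1-alpha,25-dihydroxyvitamin D3 (50 nM or 3 nM final) for 16 h at 37 C. CCF4 beta-lactamase fluorescence was read; Hill fits gave IC50.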

[5] = target: Vitamin D3 receptor (Homo sapiens) (UniProt P11473); assay: qHTS assay for small molecule agonists of vitamin D receptor signaling (AID 588543);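 note: 0% = DMSO basal and 100% = reference agonist control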
Procedure, shortened: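 Measured: β-lactamase reporter activity (CCF4, 405 nm excitation, 460/530 nm emission) in HEK293T VDR-UAS-bla cells after 16 h compound exposure at 37 °C. Normalization against 50 nM 1α,25-dihydroxyvitamin D3 and DMSO; Hill-fit EC50.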

[6] = target: Retinoic acid receptor RXR-alpha (Homo sapiens) (UniProt P19793); assay: qHTS assay for small molecule agonists of retinoid X receptor alpha signaling (AID 588544);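 for activation: 0% = DMSO basal wells and 100% = reference agonist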
[7] = qHTS assay for small molecule antagonists of retinoid X receptor alpha signaling (AID 588546; active = well fitted inhibition curve with a large enough effect in the signal ratio, with a control signal flat, not every such curve was filed as active; the % refers to the signal ratio;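 note: cells stimulated with 9-cis-retinoic acid as agonist; % is set by controls: 0 for no effect and ±100 for the full control effect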); conditions: HEK293T RXRa-UAS-bla, beta-lactamase ratio, antagonist mode; measured here: W530 green channel, cytotoxicity proxy
Procedure, shortened: (§1)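 Beta-lactamase reporter inhibition, read as CCF4 fluorescence ratio (ex 405, em 460/530 nm) after 2 h at RT. HEK293T UAS-bla cells, 2500/well, were stimulated with 9-cis-RA at 500 or 100 nM final alongside test compound for 18 h at 37 C.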

[8] = target: Retinoic acid receptor RXR-alpha (Homo sapiens) (UniProt P19793); assay: as above; conditions: HEK293T RXRa-UAS-bla, beta-lactamase ratio, antagonist mode
Procedure, shortened: as §1

[9] = target: Thyroid hormone receptor beta (Homo sapiens) (UniProt P10828); assay: qHTS assay for small molecule antagonists of thyroid hormone receptor beta signaling (AID 588547; active = well fitted inhibition curve with a large enough effect in the signal ratio, with a control signal flat, not every such curve was filed as active; the % refers to the signal ratio;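 note: cells stimulated with 0.4 nM T3 agonist during compound exposure; series mostly up to about 77 µM; % is set by controls: 0 for no effect and ±100 for the full control effect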); conditions: TR-UAS-bla HEK293, beta-lactamase ratio, antagonist mode, 18 h
Procedure, shortened: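 TR-UAS-bla GripTite HEK293 cells in 2% charcoal/dextran FBS medium were preincubated 4 h at 37 C, given compound (0.59 nM to 92 uM) plus 0.4 nM T3 (final) for 18 h, then CCF4 for 2 h at RT; Hill fit gave IC50.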

[10] = qHTS assay for small molecule agonists of the antioxidant response element (ARE) signaling pathway (AID 651741; active = well fitted activation curve with a large enough effect in the signal ratio; the % refers to the signal ratio; note: % of control where 0% means no effect)
Procedure, shortened: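 ARE-bla HepG2 cells (beta-lactamase reporter under ARE control) were plated at 2,000 cells/well, preincubated 5 h at 37 C/5% CO2, then treated with DMSO-dissolved compounds for 16 h at 37 C; LiveBLAzer B/G FRET substrate added, fluorescence read after 2 h at room temperature.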

[11] = qHTS assay for small molecule activators of the p53 signaling pathway (AID 651743; active = well fitted activation curve with a large enough effect in the signal ratio, not every such curve was filed as active; the % refers to the signal ratio; note: series mostly up to about 92 µM; % of control where 0% means no effect); conditions: HCT-116 p53RE-bla, beta-lactamase FRET ratio, 16 h; activation: stronger effect = higher value
Procedure, shortened: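 p53RE-bla HCT-116 cells with a stably integrated beta-lactamase reporter under p53 response elements were plated, rested 5 hours at 37 C/5% CO2, then exposed to compounds in DMSO for 16 hours at 37 C. LiveBLAzer B/G FRET substrate was read after 2 hours at room temperature.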

[12] = qHTS assay for small molecule activators of the nuclear factor-kappa B (NF-kB) signaling pathway (AID 651749; active = well fitted activation curve with a large enough effect in the signal ratio; the % refers to the signal ratio; note: series mostly up to about 77 µM; % of control where 0% means no effect); conditions: NF-kB-bla ME-180 cells, beta-lactamase FRET ratio, 16 h; activation: stronger effect = higher value
Procedure, shortened: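 ME-180 cells stably carrying a beta-lactamase reporter under an NF-kB response element were exposed to compound or DMSO vehicle for 16 hr at 37C, 5% CO2. Pathway activation was read by FRET, since reporter expression disrupts FRET.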

[13] = qHTS assay for environmental chemicals that activate the Aryl hydrocarbon Receptor (AhR) signaling pathway (AID 651777; active = well fitted curve in the direction sought with a large enough effect; an effect the other way counts as inactive or inconclusive; note: % of control where 0% means no effect; nearly all actives have a fitted effect of over 15% in size); conditions: 1A2-DRE human hepatoma cells, luciferase, 24 h; activation: stronger effect = higher value
Procedure, shortened: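 Human hepatoma 1A2-DRE cells, stably carrying a dioxin response element and CYP1A2 promoter driving luciferase, were exposed to compounds for 24 hr at 37 C and 5% CO2. Luciferase signal was then read after 30 min One-Glo at room temperature.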

[14] = target: Peroxisome proliferator-activated receptor alpha (Homo sapiens) (UniProt Q07869); assay: qHTS assay for small molecule agonists of the peroxisome proliferator-activated receptor alpha (PPARalpha) signaling pathway (AID 651778; active = well fitted curve in the direction sought with a large enough effect; an effect the other way counts as inactive or inconclusive; note: % of control where 0% means no effect); conditions: PathHunter PPARalpha complementation, chemiluminescence, 6 h; max response: stronger effect = higher value
Procedure, shortened: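 Cells plated at 2,000/well and held overnight at 37 C, 5% CO2, then compound added by pin tool for 6 hr; after PathHunter detection reagent and 60 min at room temperature, chemiluminescence from enzyme complementation was read.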

[15] = qHTS assay for small molecule agonists of the antioxidant response element (ARE) signaling pathway measured by Nrf2-dependant transcriptional activity (AID 720636; active = well fitted curve in the direction sought with a large enough effect in the repeat runs; an effect the other way counts as inactive or inconclusive; note: % of control where 0% means no effect)
Procedure, shortened: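 ARE-luc HepG2 cells carrying an Nrf2-responsive luciferase reporter were plated in medium with 1% dialyzed FBS, left 6 hr at 37 C to attach, then exposed to compound for 16 hr. Luciferase luminescence was read after ONE-Glo addition.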

[16] = qHTS assay for small molecule agonists of the antioxidant response element (ARE) signaling pathway measured by Nrf2-dependant transcriptional activity - cell viability counter screen (AID 720653; active = well fitted curve in the direction sought with a large enough effect in the repeat runs; an effect the other way counts as inactive or inconclusive; note: % is set by controls: 0 for no effect and ±100 for the full control effect); conditions: ARE-bla HepG2 viability, CellTiter-Glo ATP luminescence, 16 h; max response: stronger effect = lower value
Procedure, shortened: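 ARE-bla HepG2 cells (2,000/well) rested 5 hrs at 37C/5% CO2, then exposed to compounds in DMSO for 16 hrs. Viability was read in the same wells as intracellular ATP by luminescence, 30 min at room temperature after reagent addition.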

[17] = qHTS assay for cell viability of HEK293 cells (AID 743288; active = well fitted curve in the direction sought with a large enough effect; an effect the other way counts as inactive or inconclusive; note: % is set by controls: 0 for no effect and ±100 for the full control effect; nearly all actives have a fitted effect of over 50% in size); conditions: ATP luminescence (CellTiter-Glo), 18 h; max response: stronger effect = lower value
Procedure, shortened: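 Luminescent ATP quantitation served as the viability read-out. Cells (parental HEK293, 2,000/well) received compounds after at least 5 h at 37 C and were exposed for 18 h before a 30 min room-temperature reagent step.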

[18] = qHTS assay for cell viability of the p53RE-bla HCT-116 cell line (AID 743292; active = well fitted curve in the direction sought with a large enough effect; an effect the other way counts as inactive or inconclusive; note: % is set by controls: 0 for no effect and ±100 for the full control effect; nearly all actives have a fitted effect of over 55% in size)
Procedure, shortened: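 CellSensor p53RE-bla HCT-116 cells, 4,000/well, preincubated 5 h at 37 C, then exposed to compounds in DMSO for 16 h at 37 C. Viability read as CellTiter-Glo luminescence (intracellular ATP) after 30 min at room temperature.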

[19] = target: Nuclear receptor subfamily 1 group I member 2 (Rattus norvegicus) (UniProt Q9R1A7); assay: qHTS assay for small molecule activators of the rat pregnane X receptor (rPXR) signaling pathway (AID 651751; call rule not given here; note: 0% is about no effect); conditions: rPXR reporter cells, luciferase (One-Glo), 24 h
[20] = qHTS assay for small molecule activators of the human pregnane X receptor (PXR) signaling pathway (AID 720659; call rule not given here; note: 0% is about no effect)
[21] = qHTS assay for small molecule antagonists of peroxisome proliferator-activated receptor delta signaling (AID 588535; active = well fitted inhibition curve with a large enough effect in the signal ratio, with a control signal flat, not every such curve was filed as active; the % refers to the signal ratio;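 for max response: cells co-treated with a PPAR-delta agonist as stimulator during compound exposure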); conditions: HEK293T PPARd-UAS-bla, beta-lactamase FRET ratio, 18 h; 460 nm channel
Procedure, shortened: (§2)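 GeneBLAzer PPAR-delta-UAS-bla HEK293T cells in medium with 2% charcoal/dextran FBS were preincubated 5 hrs at 37 C, then given compounds, incubated 18 hrs at 37 C, and read by CCF4 beta-lactamase fluorescence; IC50 from Hill fits.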

[22] = target: Peroxisome proliferator-activated receptor delta (Homo sapiens) (UniProt Q03181); assay: as above
Procedure, shortened: as §2

[23] = qHTS assay for small molecule agonists of retinoid X receptor alpha signaling (AID 588544); conditions: HEK293T RXRa-UAS-bla, beta-lactamase reporter, 18 h; 530 nm emission;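 for activation: 0% = DMSO basal wells and 100% = reference agonist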
[24] = target: Thyroid hormone receptor beta (Homo sapiens) (UniProt P10828); assay: qHTS assay for small molecule agonists of thyroid hormone receptor beta signaling (AID 588545)
Procedure, shortened: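 In this cell-based screen, titrated compounds act on HEK 293 cells held in medium with 2% charcoal/dextran FBS, NEAA and pyruvate for 18 hrs at 37 C. Responses are expressed relative to T3 (10 nM) as 100% and basal DMSO as 0%.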

Thyroid hormone receptor beta (Homo sapiens), sequence (P10828 whole entry, looked up): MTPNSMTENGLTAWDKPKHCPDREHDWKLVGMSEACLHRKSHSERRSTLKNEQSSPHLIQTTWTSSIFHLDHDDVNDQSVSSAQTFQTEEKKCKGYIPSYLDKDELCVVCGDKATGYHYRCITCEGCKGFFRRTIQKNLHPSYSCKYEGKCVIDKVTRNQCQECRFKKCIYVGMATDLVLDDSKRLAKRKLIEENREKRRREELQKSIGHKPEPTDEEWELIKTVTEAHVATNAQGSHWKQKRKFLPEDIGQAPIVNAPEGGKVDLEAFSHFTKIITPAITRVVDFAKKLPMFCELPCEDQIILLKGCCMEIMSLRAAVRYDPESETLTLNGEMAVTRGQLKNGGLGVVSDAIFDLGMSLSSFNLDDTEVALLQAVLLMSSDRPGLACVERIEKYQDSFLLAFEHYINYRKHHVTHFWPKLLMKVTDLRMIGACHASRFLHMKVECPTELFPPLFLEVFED
Vitamin D3 receptor (Homo sapiens), sequence (P11473 whole entry, looked up): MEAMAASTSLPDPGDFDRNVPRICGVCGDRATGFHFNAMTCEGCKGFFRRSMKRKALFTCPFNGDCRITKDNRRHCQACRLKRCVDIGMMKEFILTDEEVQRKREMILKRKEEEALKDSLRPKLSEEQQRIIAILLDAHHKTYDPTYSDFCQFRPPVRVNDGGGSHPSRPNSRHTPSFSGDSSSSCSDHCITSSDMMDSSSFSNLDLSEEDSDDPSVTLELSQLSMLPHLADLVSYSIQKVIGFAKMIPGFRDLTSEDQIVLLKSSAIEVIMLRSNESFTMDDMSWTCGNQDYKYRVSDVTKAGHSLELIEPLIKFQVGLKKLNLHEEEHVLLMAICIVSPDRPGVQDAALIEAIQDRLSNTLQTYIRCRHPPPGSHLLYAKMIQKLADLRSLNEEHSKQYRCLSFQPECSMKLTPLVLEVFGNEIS
Peroxisome proliferator-activated receptor alpha (Homo sapiens), sequence (Q07869 whole entry, looked up): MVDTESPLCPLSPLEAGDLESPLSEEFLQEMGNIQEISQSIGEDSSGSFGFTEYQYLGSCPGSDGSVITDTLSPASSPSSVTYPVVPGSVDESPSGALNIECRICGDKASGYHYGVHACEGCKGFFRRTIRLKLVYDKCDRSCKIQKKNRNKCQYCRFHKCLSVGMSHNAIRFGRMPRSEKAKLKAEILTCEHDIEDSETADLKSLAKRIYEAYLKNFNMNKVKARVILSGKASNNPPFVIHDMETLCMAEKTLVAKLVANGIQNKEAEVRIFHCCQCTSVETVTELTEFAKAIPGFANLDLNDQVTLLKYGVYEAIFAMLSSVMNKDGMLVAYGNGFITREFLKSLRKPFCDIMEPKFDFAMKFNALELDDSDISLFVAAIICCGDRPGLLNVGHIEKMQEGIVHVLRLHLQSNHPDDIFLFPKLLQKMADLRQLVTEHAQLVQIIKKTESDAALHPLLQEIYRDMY
Peroxisome proliferator-activated receptor delta (Homo sapiens), sequence (Q03181 whole entry, looked up): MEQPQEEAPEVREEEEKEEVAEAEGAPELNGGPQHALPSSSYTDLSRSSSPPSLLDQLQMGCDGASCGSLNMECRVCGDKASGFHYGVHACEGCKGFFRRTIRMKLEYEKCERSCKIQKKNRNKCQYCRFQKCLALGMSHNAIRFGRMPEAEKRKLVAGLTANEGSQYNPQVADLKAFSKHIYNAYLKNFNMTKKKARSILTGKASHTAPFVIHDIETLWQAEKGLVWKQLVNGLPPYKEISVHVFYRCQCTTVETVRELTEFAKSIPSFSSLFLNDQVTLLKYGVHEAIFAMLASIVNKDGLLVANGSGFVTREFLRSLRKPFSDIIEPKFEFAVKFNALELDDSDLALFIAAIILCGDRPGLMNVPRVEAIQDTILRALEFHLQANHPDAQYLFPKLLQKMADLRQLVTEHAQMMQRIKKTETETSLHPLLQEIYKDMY
Peroxisome proliferator-activated receptor gamma (Homo sapiens), sequence (P37231 whole entry, looked up): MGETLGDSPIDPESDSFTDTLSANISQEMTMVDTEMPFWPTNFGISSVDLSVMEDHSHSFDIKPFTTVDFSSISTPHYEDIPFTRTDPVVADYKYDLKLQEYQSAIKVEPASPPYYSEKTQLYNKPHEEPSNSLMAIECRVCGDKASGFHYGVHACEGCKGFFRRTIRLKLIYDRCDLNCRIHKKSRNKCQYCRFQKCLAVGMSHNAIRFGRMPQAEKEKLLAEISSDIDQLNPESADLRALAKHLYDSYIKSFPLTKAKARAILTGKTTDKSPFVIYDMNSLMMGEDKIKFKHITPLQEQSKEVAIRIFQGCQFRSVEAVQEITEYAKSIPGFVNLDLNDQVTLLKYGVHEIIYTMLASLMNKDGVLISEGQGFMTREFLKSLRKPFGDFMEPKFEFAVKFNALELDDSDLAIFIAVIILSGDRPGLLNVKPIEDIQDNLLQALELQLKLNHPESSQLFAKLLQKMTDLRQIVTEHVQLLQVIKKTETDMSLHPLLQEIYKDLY
Retinoic acid receptor RXR-alpha (Homo sapiens), sequence (P19793 whole entry, looked up): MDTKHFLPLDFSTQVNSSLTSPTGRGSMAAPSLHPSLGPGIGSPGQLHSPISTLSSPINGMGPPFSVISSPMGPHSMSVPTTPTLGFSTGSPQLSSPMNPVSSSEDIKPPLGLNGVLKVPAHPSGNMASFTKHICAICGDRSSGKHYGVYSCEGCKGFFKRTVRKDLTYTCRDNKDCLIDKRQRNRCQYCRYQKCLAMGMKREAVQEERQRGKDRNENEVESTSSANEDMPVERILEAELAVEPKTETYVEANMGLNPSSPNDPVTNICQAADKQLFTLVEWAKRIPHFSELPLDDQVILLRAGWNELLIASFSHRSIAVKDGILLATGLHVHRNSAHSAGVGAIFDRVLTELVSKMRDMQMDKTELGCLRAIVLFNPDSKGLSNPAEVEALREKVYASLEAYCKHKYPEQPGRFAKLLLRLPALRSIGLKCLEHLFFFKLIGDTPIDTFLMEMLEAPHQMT
Nuclear receptor subfamily 1 group I member 2 (Rattus norvegicus), sequence (Q9R1A7 whole entry, looked up): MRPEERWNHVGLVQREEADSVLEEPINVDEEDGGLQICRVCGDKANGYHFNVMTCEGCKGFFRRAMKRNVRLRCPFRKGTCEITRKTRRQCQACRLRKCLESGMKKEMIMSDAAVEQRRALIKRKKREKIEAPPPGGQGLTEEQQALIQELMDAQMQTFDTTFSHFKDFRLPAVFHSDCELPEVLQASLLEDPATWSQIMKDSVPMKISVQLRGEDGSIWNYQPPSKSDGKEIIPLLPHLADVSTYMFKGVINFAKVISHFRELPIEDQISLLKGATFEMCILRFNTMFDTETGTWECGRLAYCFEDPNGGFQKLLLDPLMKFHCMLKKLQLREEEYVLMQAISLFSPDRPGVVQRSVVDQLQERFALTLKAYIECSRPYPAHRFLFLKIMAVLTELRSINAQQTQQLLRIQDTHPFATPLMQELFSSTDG

Nc1ccccc1S(=O)(=O)O
inactive: outcome [1]

Cc1cc(C)c(N)c(Cl)c1
inactive: outcome [1]

CC1=NNC(=O)N(/N=C/c2cccnc2)C1
-9.27%: max response [7]
inactive: outcome [1] | Potency [2] | Potency [3] | Potency [4] | outcome [5] | Potency [6] | max response [8] -13.2% | activity change % (negative = inhibition) [9] -22% | Potency [10] | activation [11] 3.81% | activation [12] 0.0556% | activation [13] -0.299% | max response [14] -0.256% | Potency [15] | max response [16] -9.52% | max response [17] -11.1% | Potency [18] | max response [19] -1.81% | outcome [20]

Fc1ccccc1
inactive: outcome [1]

CSc1ccc(C=O)cc1
inactive: outcome [1]

CCN(CC)c1cccc(O)c1
inactive: outcome [1]

CCC(C)(CC)c1cc(NC(=O)c2c(OC)cccc2OC)on1
12.1%: max response [23]
inactive: outcome [1] | Potency [22] | Potency [2] | Potency [3] | Potency [4] | outcome [5] | Potency [6] | Potency [24] | max response [8] -17.5% | activity change % (negative = inhibition) [9] 0.364% | activation [13] 0.26% | max response [14] -1.49% | Potency [15] | max response [16] 10.3% | max response [17] -25.2% | Potency [18]
7.62%: max response [21]
5.81%: max response [7]

NCCCCCCN
inactive: outcome [1]

CC(=NC#N)N(C)Cc1ccc(Cl)nc1
24.8%: max response [21]
-1.52%: max response [7]
inactive: outcome [1] | Potency [22] | Potency [2] | Potency [3] | Potency [4] | outcome [5] | Potency [6] | Potency [24] | activity change % (negative = inhibition) [9] -1.79% | Potency [10] | activation [11] -5.43% | activation [13] 0.519% | max response [14] -1.88% | Potency [15] | max response [16] -5.31% | max response [17] -11.8% | max response [19] 2.55% | outcome [20]

CCCCCCC=O
inactive: outcome [1]

CC(C)C(C(=O)OC(C#N)c1cccc(Oc2ccccc2)c1)c1ccc(Cl)cc1 (stereo not drawn)
inactive: outcome [1] | Potency [22] | Potency [2] | Potency [3] | Potency [24] | activation [11] 0.961% | max response [14] 0.669% | Potency [15] | max response [17] -26.6% | Potency [18]
-0.258%: max response [21]

CC(=O)c1ccccc1[N+](=O)[O-]
inactive: outcome [1]
